An excerpt weighted towards active compounds, which were near 3.5% of everything screened.
TbPYK inhibitor = T. brucei pyruvate kinase inhibition; Q57TT1; TbPYK enzyme, Kinase-Glo Plus ATP luminescence, 45 min; Potency, µM (highest dose often 76.8 µM), most hits filed as inhibitors; 0.12% of 410,000 active; AID 624173; further: nearly all actives have a fitted effect of over 50% in size
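In this concentration-response screen, enzyme-free wells defined baseline while DMSO plates tracked drift. Each reaction combined TbPYK, substrate, compound and 130 uM ADP for 45 min at room temperature. Kinase-Glo Plus luminescence gave the signal.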
RE007 growth inh = less growth of the S. pombe RE007 Vpr strain; S. pombe RE007 Vpr strain, BacTiter-Glo ATP luminescence, 24 h; Potency, µM (doses to about 92.2 µM), usual class: inhibitors; 0.21% of 360,000 active; AID 651644; active means well fitted falling curve with a large enough effect; inconclusive means small, poorly fitted or top-dose-only effect; inactive means no such curve, though single readings can be large or run the other way; further: nearly all actives have a fitted effect of over 50% in size
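Fission yeast strain RE007, carrying one chromosomally integrated HIV-1 vpr copy, was seeded at OD 0.01 in PMG+AL medium with 23 nL pinned compound. After 24 h at 30 °C and 99% humidity, viability was read by BacTiter-Glo luminescence.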
NS1 inh = inhibitors of influenza NS1 protein function. AID 2326. Potency, µM (doses to about 46.1 µM). 0.4% of 270,000 active; calls by dose curve; further: actives are rising curves; nearly all actives have a fitted effect of over 50% in size
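Compounds were scored for reversing the slow growth caused by influenza A NS1 in S. cerevisiae, measured by optical density at 600 nm. Assay medium contained 2% galactose at pH 6.0; NS1-free yeast of the same strain were the positive control.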
Giardia FBPA inh-1 = inhibitors of Giardia lamblia fructose-1,6-bisphosphate aldolase | AID 2451 | purified Giardia FBPA | 0.71% of 290,000 active | Potency, µM (highest dose often 59.6 µM), most hits filed as inhibitors; further: nearly all actives have a fitted effect of over 55% in size
Target sequence (A8B2U2 whole entry, looked up): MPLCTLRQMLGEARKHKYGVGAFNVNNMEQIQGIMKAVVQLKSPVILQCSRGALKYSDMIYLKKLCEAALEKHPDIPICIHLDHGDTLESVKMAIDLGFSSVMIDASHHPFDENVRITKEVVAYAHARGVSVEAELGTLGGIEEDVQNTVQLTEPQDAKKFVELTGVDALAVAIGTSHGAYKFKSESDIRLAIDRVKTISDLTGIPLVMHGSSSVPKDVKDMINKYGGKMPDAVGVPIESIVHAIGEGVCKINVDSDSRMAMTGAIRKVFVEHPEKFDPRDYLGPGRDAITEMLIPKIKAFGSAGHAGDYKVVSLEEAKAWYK
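Giardia FBPA (40 nM reagent) was preincubated 10 min at RT with compound (up to 57.5 uM final), then substrate plus GAPDH/TPI/NAD/arsenate coupling system with diaphorase/resazurin was added; resorufin fluorescence (525/598 nm) was read after 20 min.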
Sm TGR inh = S. mansoni TGR enzyme inhibition. purified TGR, DTNB reduction, TNB absorbance 405 nm. AID 485364. Potency, µM (doses to about 114 µM), hits mostly inhibitors. Q962Y6. 3% of 360,000 active; further: nearly all actives have a fitted effect of over 60% in size
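TGR 20 nM + NADPH 100 uM (dispensed conc.), cpd preinc 15 min RT; start with NADPH (500 uM addition) then DTNB (15 mM addition). Kinetic TNB absorbance, 405 nm filter. Four-parameter Hill fit across titration.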
LmPK inh = LmPK (Leishmania mexicana) enzyme inhibition; Q27686; purified LmPK, Kinase-Glo ATP luminescence, 1 h; Potency, µM (highest dose often 57.5 µM), most hits filed as inhibitors; 0.37% of 290,000 active; AID 1721
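In 50 mM imidazole pH 7.2 with 7 mM MgCl2, LmPK (0.1 nM) turned over PEP (0.5 mM) and ADP (0.1 mM) for 1 h at room temperature. Luciferase read-out of ATP.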
Giardia growth = inhibitors of Giardia lamblia growth; shares compounds with Giardia FBPA inh-1; Giardia lamblia trophozoite growth inhibition; Potency, µM (titrated, usually from 57.5 µM), hits mostly inhibitors; 5% of 1,500 active; AID 2785;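 further: trophozoites exposed to compound for 48 h at 37 °C; nearly all actives have a fitted effect of over 70% in size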
Mammal cell tox = counter-screen for Giardia aldolase inhibitors: mammalian cell toxicity; 4% of 1,500 active; Potency, µM (titrated, usually from 57.5 µM), usual class: inhibitors; mammalian cell viability counter-screen, qHTS; shares compounds with Giardia FBPA inh-1; AID 2786;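 further: Chinese hamster ovary cells used as mammalian cytotoxicity surrogate; viability measured as cellular ATP by luminescence; compound exposure lasted 48 h before reading; nearly all actives have a fitted effect of over 60% in size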
Giardia FBPA inh-2 = confirmation of Giardia fructose-bisphosphate aldolase inhibitors | 5% of 1,500 active | shares compounds with Giardia FBPA inh-1 | purified Giardia aldolase enzyme activity, qHTS | Potency, µM (doses to about 57.5 µM), most hits filed as inhibitors; further: nearly all actives have a fitted effect of over 45% in size
Rabbit aldolase = blocks rabbit muscle aldolase in Giardia aldolase selectivity test. 4% of 1,500 active. AID 2794. shares compounds with Giardia FBPA inh-1. Rabbit muscle FBPA enzyme inhibition, selectivity counter-screen. Potency, µM (series often up to 57.5 µM), most hits filed as inhibitors; further: nearly all actives have a fitted effect of over 60% in size
Target sequence (P00883 whole entry, looked up): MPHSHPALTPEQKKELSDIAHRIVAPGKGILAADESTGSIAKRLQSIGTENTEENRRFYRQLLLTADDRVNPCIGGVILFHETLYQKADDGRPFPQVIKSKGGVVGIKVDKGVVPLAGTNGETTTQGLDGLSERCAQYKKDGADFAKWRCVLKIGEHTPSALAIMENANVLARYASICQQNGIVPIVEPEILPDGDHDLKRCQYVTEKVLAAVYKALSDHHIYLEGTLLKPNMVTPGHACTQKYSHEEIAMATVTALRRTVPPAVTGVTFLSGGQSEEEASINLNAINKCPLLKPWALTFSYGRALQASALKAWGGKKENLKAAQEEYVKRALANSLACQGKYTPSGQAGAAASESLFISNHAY
GAPDH counter = counter-screen for Giardia aldolase inhibitors: GAPDH coupling enzyme. shares compounds with Giardia FBPA inh-1. GAPDH coupling enzyme counterscreen, biochemical, qHTS. Potency, µM (doses to about 57.5 µM), actives largely listed as inhibitors. 6% of 1,500 active. AID 2795; further: nearly all actives have a fitted effect of over 55% in size
Of the large screens only hits and unclear results are named; the others gave an inactive call (follow-up assays come after a bar, where shown); [ ] = another dose, or the depositor's remark. Unless noted, the call rests on the fitted dose curve; in most records, active means well fitted curve in the direction sought with a large enough effect; inconclusive means small, poorly fitted or top-dose-only effect, or another doubt; inactive means no such curve, though single readings can be large; an effect the other way counts as inactive or inconclusive.

C1CCCCCC(=NNc2nn[nH]n2)CCCCC1	Giardia FBPA inh-1 16µM | Giardia growth inactive | Mammal cell tox inactive | Giardia FBPA inh-2 inactive | Rabbit aldolase inactive | GAPDH counter inactive
CC(C)NC(=O)CCN1C(=O)c2ccccc2Sc2ncccc21	none
CCOC(=O)N1CCN(Cc2ccc3ccccc3c2)CC1	Giardia FBPA inh-1 25µM | Giardia growth inactive[10.4 µM] | Mammal cell tox inactive | Giardia FBPA inh-2 inactive | Rabbit aldolase inactive | GAPDH counter inactive
Cc1nc(NC(=S)NC(=O)c2ccccc2)sc1C	Giardia FBPA inh-1 11.2µM | Giardia growth inconclusive | Mammal cell tox inconclusive | Giardia FBPA inh-2 inactive | Rabbit aldolase inactive | GAPDH counter inactive
O=C(CN1CCOCC1)Nc1nc2ccc(Cl)cc2s1	Giardia FBPA inh-1 6.31µM | Giardia growth inactive | Mammal cell tox inactive | Giardia FBPA inh-2 inactive | Rabbit aldolase inactive | GAPDH counter inactive
O=C1NC(=O)/C(=C/c2ccc(-c3cc(C(=O)O)ccc3Cl)o2)S1	Giardia FBPA inh-1 32µM | Giardia growth inactive | Mammal cell tox inactive | Giardia FBPA inh-2 inactive | Rabbit aldolase inactive | GAPDH counter inactive
Cc1cccnc1NC(=S)NC(=O)c1cccs1	Giardia FBPA inh-1 19.9µM | Giardia growth inactive[10.4 µM] | Mammal cell tox 31.6µM | Giardia FBPA inh-2 inactive | Rabbit aldolase inactive | GAPDH counter inactive
COc1cc(C(c2c(C)[nH][nH]c2=O)c2c(C)[nH][nH]c2=O)cc([N+](=O)[O-])c1O	Giardia FBPA inh-1 15.8µM (no result: NS1 inh) | Giardia growth inactive | Mammal cell tox inactive | Giardia FBPA inh-2 5.62µM | Rabbit aldolase inconclusive | GAPDH counter inactive
O=c1c2c3c(sc2nc(NCCO)n1Cc1ccco1)CCCCC3	none
CCOC(=O)N1CCN(Cc2ccccn2)CC1	Giardia FBPA inh-1 14µM | Giardia growth inactive | Mammal cell tox inactive | Giardia FBPA inh-2 inactive | Rabbit aldolase inactive | GAPDH counter inactive
O=C(CSc1nc2cc3ccccc3cc2[nH]1)Nc1cccc(C(F)(F)F)c1	none (no result: RE007 growth inh, NS1 inh, Giardia FBPA inh-1, LmPK inh)
COc1ccccc1CNC(=O)C(=O)NCC(c1cccs1)S(=O)(=O)c1ccc(F)cc1 (stereo not drawn)	none (no result: RE007 growth inh, NS1 inh, Giardia FBPA inh-1, LmPK inh)
COc1ccc(NC(=O)CCc2nc3c(C)nn(-c4ccc(C)cc4)c3n(C)c2=O)cc1	none (no result: RE007 growth inh, NS1 inh, Giardia FBPA inh-1, LmPK inh)
CC(=O)N1CCN(Cc2nc3cc(NC(=O)COc4cccc(C)c4)ccc3n2C)CC1	Giardia FBPA inh-1 20µM | Giardia growth inconclusive | Mammal cell tox inactive | Giardia FBPA inh-2 inactive | Rabbit aldolase inactive | GAPDH counter inactive
COc1ccccc1CNc1ncccn1	Giardia FBPA inh-1 17.8µM | Giardia growth inactive[10.4 µM] | Mammal cell tox inactive | Giardia FBPA inh-2 inactive | Rabbit aldolase inactive | GAPDH counter inactive
O=C(Nc1nnc(-c2ccncc2)o1)c1cccc(N2C(=O)CCC2=O)c1	Giardia FBPA inh-1 19.9µM (no result: NS1 inh) | Giardia growth inactive[10.4 µM] | Mammal cell tox inactive | Giardia FBPA inh-2 inactive | Rabbit aldolase inactive | GAPDH counter inactive
Cc1cccc2c(N)c3c(nc12)N(C)CC3	Giardia FBPA inh-1 16µM (no result: RE007 growth inh) | Giardia growth inconclusive | Mammal cell tox inactive | Giardia FBPA inh-2 inactive | Rabbit aldolase inactive | GAPDH counter inactive
Cc1ccc(Sc2c([N+](=O)[O-])ncn2C)cc1	Sm TGR inh inconclusive
CC1CCCN(CCC(=O)c2ccc(Br)cc2)C1 (stereo not drawn)	none
COc1ccc2[nH]c(=S)[nH]c2c1	NS1 inh inconclusive, Giardia FBPA inh-1 7.1µM | Giardia growth inactive[10.4 µM] | Mammal cell tox inactive | Giardia FBPA inh-2 inactive | Rabbit aldolase inactive | GAPDH counter inactive
CCOC(=O)CSC1=C(C#N)C(C)C2=C(CCCC2=O)N1 (stereo not drawn)	Giardia FBPA inh-1 15.8µM | Giardia growth inactive[10.4 µM] | Mammal cell tox inactive | Giardia FBPA inh-2 inactive | Rabbit aldolase inactive | GAPDH counter inactive
O=c1c2sc3ccccc3c2n(Cc2ccccc2F)c(=O)n1Cc1ccccc1	none (no result: RE007 growth inh, NS1 inh, Giardia FBPA inh-1, LmPK inh)
